Screening data: PubChem, National Center for Advancing Translational Sciences (NCATS)
PGK inhibitor: qHTS Assay to Find Inhibitors of Phosphoglycerate Kinase. Phosphoglycerate kinase, glycosomal (Trypanosoma brucei brucei), P07378. PGK/GAPDH coupled, Kinase-Glo luminescence, 60 min. Potency, µM (highest dose often 57.5 µM), hits mostly inhibitors. 380,000 tested, 0.043% active. AID 602233, 2012; note: nearly all actives have a fitted effect of over 60% in size
Target sequence (P07378 whole entry, looked up): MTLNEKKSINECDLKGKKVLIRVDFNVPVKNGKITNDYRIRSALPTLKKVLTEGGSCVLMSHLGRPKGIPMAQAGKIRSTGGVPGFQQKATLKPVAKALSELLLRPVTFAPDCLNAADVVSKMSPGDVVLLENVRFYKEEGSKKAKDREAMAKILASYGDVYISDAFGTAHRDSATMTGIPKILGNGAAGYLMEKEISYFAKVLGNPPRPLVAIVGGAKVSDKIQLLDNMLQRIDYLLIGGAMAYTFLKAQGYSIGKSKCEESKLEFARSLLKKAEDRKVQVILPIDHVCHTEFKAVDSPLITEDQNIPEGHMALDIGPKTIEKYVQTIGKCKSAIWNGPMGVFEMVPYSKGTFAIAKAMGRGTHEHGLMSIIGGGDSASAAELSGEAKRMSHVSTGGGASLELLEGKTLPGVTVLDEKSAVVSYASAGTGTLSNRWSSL
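Luminescent ATP detection (Kinase-Glo Plus) follows a 60-minute room-temperature incubation, with wells lacking PGK as controls. Buffer: 100 mM TEA (pH 7.6), 5 mM MgCl2, 0.01% Tween-20. Coupling enzyme GAPDH (100 nM final) supplies unstable 1,3-BPG in-well.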
PI4K2A inh: qHTS for small molecular inhibitors of PI4K2A; activity change, negative = inhibition, % at 76.9 µM; 420,000 tested, 0.13% active; AID 1346378, 2018; purified PI4K2A, ADP-Glo luminescence, 1 h; hits give low values; in the data active = activity change below about -50%; inconclusive = mostly about -30% to -49%
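ADP-Glo luminescence measured ADP generated by PI4K2A enzyme (4 ug/mL before mixing) with 1.2 mM PI substrate (pre-mix) and 300 microM ATP (pre-mix). Tris pH7.5 buffer with MgCl2, Triton X-100; 1 h reaction at ambient temperature.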
Tb PFK inh: qHTS Assay to Find Inhibitors of T. brucei phosphofructokinase; ATP-dependent 6-phosphofructokinase (Trypanosoma brucei brucei), O15648; T. brucei PFK, ADP-Glo luminescence; Potency, µM (series often up to 57.5 µM), most hits filed as inhibitors; 330,000 tested, 0.17% active; note: nearly all actives have a fitted effect of over 60% in size
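In TEA buffer at pH 8.0 with 5 mM MgCl2, enzyme (1.25 nM) converted F6P (0.5 mM) and ATP (0.1 mM) for 45 min at room temperature. ADP product was read by luciferase luminescence.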
PI5P4Ka inh: qHTS for Inhibitors of phosphatidylinositol 5-phosphate 4-kinase (PI5P4K); 330,000 tested, 1.2% active; Phosphatidylinositol 5-phosphate 4-kinase type-2 alpha (Homo sapiens), P48426; max response, %; PI5P4Kalpha enzyme, ADP-Glo luminescence, 60 min; hits give low values; active = max response of -50% or lower; inconclusive = between -30% and -50%; inactive = -30% or higher; note: value at the top dose of about 77 µM
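Controls without substrate or without enzyme flank wells where PI5P4Kalpha converts substrate using 5 microM ATP (final). Incubation lasts 60 minutes at room temperature; ADP formed is read by ADP-Glo luminescence.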
Pin1 inhibitor: qHTS Assay to Find Inhibitors of Pin1; Potency, µM (top dose mostly 115 µM), hits mostly inhibitors; AID 504891, 2011; Pin1 FP peptide displacement, HiFluor488, 10 min; 390,000 tested, 0.009% active; active = well fitted inhibition curve with a large enough effect in the polarisation, with a control signal flat, not every such curve was filed as active; inconclusive = small, poorly fitted or top-dose-only effect, or effect the other way, or a change in a side signal; inactive = no such curve, though single readings can be large or run the other way; the % refers to the polarisation
Target sequence (Q13526 whole entry, looked up): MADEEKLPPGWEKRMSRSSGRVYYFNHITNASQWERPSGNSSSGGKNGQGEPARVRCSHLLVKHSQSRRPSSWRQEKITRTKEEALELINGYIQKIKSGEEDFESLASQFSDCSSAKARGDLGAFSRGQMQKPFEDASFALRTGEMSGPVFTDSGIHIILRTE
A number is an active result; – = inactive; ? = inconclusive; · = no result shown. This excerpt belongs to a sample that is enriched for hits. Unless noted, calls come from the whole dose curve; as a rule, active = well fitted curve in the direction sought with a large enough effect; inconclusive = small, poorly fitted or top-dose-only effect, or another doubt; inactive = no such curve, though single readings can be large; an effect the other way counts as inactive or inconclusive.

SMILES	PGK inhibitor	PI4K2A inh	Tb PFK inh	PI5P4Ka inh	Pin1 inhibitor
COc1ccc(C(=O)Cc2cc(OC)c(OC)cc2C(=O)c2ccccc2F)cc1OC	–	–	–	–	–
C[C@H]1COc2cc(Br)ccc2S(=O)(=O)N1Cc1cn(CCC2OCCCO2)nn1	·	–	·	·	·
COC(=O)C1CN(Cc2cn(Cc3ccc(Cl)cc3)nn2)CCS(=O)(=O)N1Cc1ccc(OC)cc1 (stereo unspecified)	·	–	·	·	·
CC(=O)NCCNc1nc(NC(C)C)nc2cc(-c3ccccc3)sc12	·	–	·	–	·
Cc1ccc(F)cc1NCC(=O)Nc1ccc(Br)cc1	–	–	–	–	–
COc1ccc(CCNC(=O)c2ccc(Cn3c(=O)c4ccccc4n(Cc4ccccc4Cl)c3=O)cc2)cc1OC	–	–	·	·	–
Cc1nc2ccccn2c1C(=O)N/N=C/c1ccc([N+](=O)[O-])o1	–	–	–	-55.8	?
O=C(N/N=C/c1ccc(OC(=O)c2ccccc2)c([N+](=O)[O-])c1)c1ccc(O)cc1	–	–	?	-78.7	–
CC(=O)OCC(=O)c1ccc2ccn(C(C)=O)c2c1	–	–	–	·	–
Cc1nn(-c2cccc(Cl)c2)c2c1C(c1cccnc1)C(C#N)=C(N)O2 (stereo unspecified)	–	-51.0	–	·	–
O=C1NC(=S)CN1c1ccccc1	–	–	–	-59.0	?
Nc1nc(SCC(=O)N2N=C3/C(=C/c4ccco4)CCCC3C2c2ccco2)n[nH]1 (stereo unspecified)	–	–	–	-52	–
C/C(=N\Nc1ccc([N+](=O)[O-])cc1[N+](=O)[O-])c1cccnc1	–	–	–	–	–
O=C1c2cccc(O)c2C(=O)c2c(O)cccc21	·	–	–	·	·
N#C/C(=C/c1ccc(O)c([N+](=O)[O-])c1)C(=O)Nc1ccccc1	–	–	–	-61	–
COc1cc(/C=C2\SC(=O)N(Cc3ccc(Cl)cc3)C2=O)cc([N+](=O)[O-])c1O	–	–	–	-80.9	·
CC1CCC/C(=N\NC(=O)COc2ccc(Cl)cc2Cl)C1 (stereo unspecified)	–	–	–	–	–
O=c1ccc(NS(=O)(=O)c2ccc(Cl)cc2)cn1Cc1ccc(Cl)c(Cl)c1	–	-59.2	–	–	–
COc1ccc(OC)c(CCNC(=O)CSc2ccsc2[N+](=O)[O-])c1	–	–	–	-55	?
O=C(O)c1cc(N/N=C/c2ccc(N3CCOCC3)s2)ccc1Cl	–	–	–	-55.9	?
NS(=O)(=O)c1ccc(NC(=O)c2ccccc2C(=O)N2CCCCC2)cc1	–	–	–	·	–
O=C(N/C(=C\c1ccccc1)C(=O)N1CCOCC1)c1ccc(Br)o1	–	–	–	–	–
Cc1ccc2nc(N3C(=O)C(O)=C(C(=O)c4ccc(C)o4)C3c3ccco3)sc2c1 (stereo unspecified)	–	–	–	?	–
CCCCN1CC(=O)N2[C@@H]3c4cc(Br)ccc4OC[C@@H]3[C@H](C(=O)OCC)[C@]2(C)C1=O	–	–	·	–	?
Cc1sc2nc(SCC(=O)Nc3ccccc3F)[nH]c(=O)c2c1C	–	–	–	–	–
SMILES	PGK inhibitor	PI4K2A inh	Tb PFK inh	PI5P4Ka inh	Pin1 inhibitor
COc1ccccc1CNc1nc(NCc2cccs2)nc2ccsc12	·	–	·	–	·
N#CC1=C(N)Oc2cc(O)c(Cl)cc2C1c1cccnc1 (stereo unspecified)	–	–	–	-51.8	?
Cc1ccc2nc(N3C(=O)C(O)=C(C(=O)c4ccco4)C3c3ccc(C)o3)sc2c1 (stereo unspecified)	–	–	–	-52	?
COc1ccc(C(C)=O)cc1CSc1nc2cc(C(=O)O)ccc2c(=O)n1Cc1ccccc1	–	–	–	-60.5	–
CCCn1c(/C=C/c2ccco2)nc2ccccc21	–	–	–	-52.2	–
CCN(CC)c1ccc(C(=C2C=CC(=[N+](CC)CC)C=C2)c2cc(S(=O)(=O)O)ccc2S(=O)(=O)[O-])cc1	·	-51.1	·	·	·
O=c1oc2ccccc2c(Nc2cccc3cccnc23)c1[N+](=O)[O-]	–	–	–	–	–
COc1ccccc1C(=O)Nc1nc2ccccc2[nH]1	7.9µM	-91	?	?	–
O=C(O)c1cc2cccc(S(=O)(=O)N3CCCCC3)c2cc1O	–	–	–	-63.9	–
COc1cc(OC)c(C(=O)O/N=C(\N)c2ccccc2)cc1OC	–	–	–	–	–
Cc1n[nH]c(=S)n1/N=C/c1ccc(OCc2ccc(Cl)cc2)cc1	–	–	–	-55.2	–
O=C(N/N=C/c1ccoc1)c1cc(O)cc(O)c1	?	–	?	-71.3	?
CC(=O)Nc1ccc(NC2=CC(=O)c3ccccc3C2=O)cc1	–	–	–	–	–
O=C(O)/C(CC(=O)c1ccc(Cl)cc1)=N/Nc1ccc([N+](=O)[O-])cc1[N+](=O)[O-]	–	–	–	-53.4	·
CC(=O)Nc1ccc(S(=O)(=O)Nc2ccc3c(c2)CCC3)cc1	–	–	–	–	–
O=C(Nc1ccc2[nH]ccc2c1)c1ccccc1	–	–	–	–	–
C=CCNS(=O)(=O)c1cccc2cc(C(=O)O)c(O)cc12	–	–	–	-57.0	?
Cc1cc(Cl)ccc1N=c1ssnc1Cl	–	–	?	-53.4	–
Cc1cnc(C=NNC(N)=S)c2cccc(N)c12	–	–	·	-53.2	?
Nc1nccnc1C(=O)OCC(=O)NCCc1ccc(Cl)cc1	–	–	–	–	?
CCCCn1c(/C=C/c2ccco2)nc2ccccc21	–	–	–	–	?
O=C(O)c1cc(=O)c2c(Cl)cc(Cl)cc2[nH]1	–	–	·	-58.9	–
c1ccc(SCc2nc(-c3ccncc3)no2)cc1	–	–	–	·	–
O=C(Nc1cccc([N+](=O)[O-])c1)N(c1ccccc1)c1ccccc1	–	–	·	–	–
O=c1[nH]c(-[n+]2ccccc2)c(/C=N/NC([S-])=Nc2ccccc2)s1	–	–	–	–	?
SMILES	PGK inhibitor	PI4K2A inh	Tb PFK inh	PI5P4Ka inh	Pin1 inhibitor
Cc1nn(-c2cccc(Cl)c2)c2c1C(c1ccncc1)C(C#N)=C(N)O2 (stereo unspecified)	–	–	–	–	–
Cc1ccc(C=C2C(=O)c3ccccc3C2=O)o1	?	?	–	?	–
O=C(O)c1cc(-c2ccc(/C=N/NC(=S)Nc3ccccc3)o2)ccc1Cl	–	–	–	-71.5	?
N#CCCn1cc(CNC2CCC(O)CC2)c2ccccc21 (stereo unspecified)	–	–	–	–	–
Cn1cnnc1SCC(=O)N1N=C2/C(=C/c3ccco3)CCCC2C1c1ccco1 (stereo unspecified)	–	–	–	–	–
Cc1ccc2nc(N3C(=O)C(O)=C(C(=O)c4ccco4)C3c3ccc(O)cc3)sc2c1 (stereo unspecified)	·	·	–	·	·
C=CCN(C(=O)CCc1ccccc1OC)c1nc(-c2ccc(S(C)(=O)=O)cc2)cs1	–	–	–	–	–
O=C(Nc1ccc2[nH]c(=S)sc2c1)c1ccccc1	–	–	–	-68.2	–
Cc1cc(=O)n(-c2ccc(C(=O)O)cc2)[nH]1	–	-56.3	–	–	?
